From PubChem BioAssay (NCATS)

Assay: qHTS profiling of the MIPE4 collection as inhibitors of Plasmodium falciparum (HB3) proliferation (AID 743347);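 note: plate controls were DMSO vehicle wells for no effect and artemisinin wells for full effect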
Conditions: P. falciparum HB3 in erythrocytes, SYBR Green DNA, 72 h; at 28.5 µM (top of the series)
Outline: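 Parasite DNA was quantified by SYBR Green I fluorescence (ex 485, em 535 nm) after overnight lysis in saponin/Triton buffer at room temperature. Cultures at 0.3% parasitemia and 2.5% hematocrit were first exposed to compound for 72 h at 37 C; signals were normalised to artemisinin (0.29 uM) and vehicle wells.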

Row | Compound | growth, % of control [%]
1 | COc1cc([C@@H]2c3cc4c(cc3[C@@H](O)C3COC(=O)C32)OCO4)cc(OC)c1O (stereo partly specified) | 66.2
2 | O=C(Oc1ccc([N+](=O)[O-])cc1)N1CCC(C(O)(c2ccc3c(c2)OCO3)c2ccc3c(c2)OCO3)CC1 | 77.1
3 | NC1=NC(=O)N2CC12 (stereo unspecified) | 68.6
4 | Cc1ccccc1-n1c(Cn2cnc3c(N)ncnc32)nc2cccc(C)c2c1=O | 2.42
5 | CC[C@H](CO)Nc1nc(NCc2ccccc2)c2ncn(C(C)C)c2n1 | 47.3
6 | C[C@@H]1[C@H](O)[C@@H](C)C=CC=CCCC=CC=CC=CC=C[C@H](O[C@H]2O[C@@H](C)[C@H](O)[C@@H](N)[C@@H]2O)CC2O[C@](O)(C[C@@H](O)[C@H](O)CC[C@@H](O)C[C@@H](O)C[C@@H](O)CC(=O)O[C@H]1C)C[C@H](O)[C@H]2C(=O)O | 83.8
7 | Cc1nc(-c2ccc(-c3ccc(C(=O)N4CCc5cc6c(cc54)C4(CCN(C)CC4)CO6)cc3)c(C)c2)no1 | 43.5
8 | C[C@H]1CCCC=CC2C[C@H](O)C[C@@H]2[C@H](O)C=CC(=O)O1 (stereo partly specified) | 2.99
9 | CN1[C@H]2CC(O)C[C@H]1[C@H]1O[C@H]12 (stereo partly specified) | 7.31
10 | COc1ccc2c(c1)CC[C@H]1[C@@H]2CC[C@]2(C)[C@@H](NCCCCCCN3C(=O)C=CC3=O)CC[C@H]12 | 77.6
11 | N=c1c2c(-c3ccccc3)c(-c3ccccc3)n(Cc3ccccc3)c2ncn1C1CCC(O)CC1 (stereo unspecified) | 9.68
